From PubChem BioAssay (NCATS)
Records with an inconclusive call do not appear. Where a call stands in place of a potency, no number is given. Activity calls are given as the source filed them. Calls come from the whole dose curve; as a rule, active = well fitted curve in the direction sought with a large enough effect; inconclusive = small, poorly fitted or top-dose-only effect, or another doubt; inactive = no such curve, though single readings can be large; an effect the other way counts as inactive or inconclusive.

What was measured:
[1] = qHTS of pediatric cancer cell lines to identify multiple opportunities for drug repurposing: Primary screen for SK-N-SH cells (AID 1347098); note: nearly all actives have a fitted effect of over 65% in size; note: potency is the fitted concentration of half-maximal effect
Summary of the method: (§1)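 Cells (500-1,000/well) rested 5 h, then received compounds for 48 h; metabolically active cells were measured by CellTiter-Glo luminescence. Final concentrations spanned up to 46 µM (MIPE, 11-point) or 0.59 nM-46 µM (NPC, 8-point) in primary screens, 11-point in follow-ups.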

[2] = qHTS of pediatric cancer cell lines to identify multiple opportunities for drug repurposing: Primary screen for LAN-5 cells (AID 1347100); note: potency is the fitted concentration of half-maximal effect
Summary of the method: (§2)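 Cells (500-1,000/well) in growth media were settled 5 h at 37 degrees C, then given compounds for 48 h. Viability was read as CellTiter-Glo luminescence. Primary runs used MIPE at 11 points (0.78 nM-46 µM) and NPC at 8 points (0.59 nM-46 µM); follow-ups used 11 points.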

[3] = qHTS of pediatric cancer cell lines to identify multiple opportunities for drug repurposing: Primary screen for BT-12 cells (AID 1347101); note: nearly all actives have a fitted effect of over 25% in size; note: potency is the fitted concentration of half-maximal effect
Summary of the method: as §1

[4] = qHTS of pediatric cancer cell lines to identify multiple opportunities for drug repurposing: Primary screen for Rh18 cells (AID 1347102); note: nearly all actives have a fitted effect of over 65% in size; note: potency is the fitted concentration of half-maximal effect
Summary of the method: as §2

[5] = qHTS of pediatric cancer cell lines to identify multiple opportunities for drug repurposing: Primary screen for OHS-50 cells (AID 1347103); note: nearly all actives have a fitted effect of over 40% in size; note: potency is the fitted concentration of half-maximal effect
Summary of the method: as §1

[6] = qHTS of pediatric cancer cell lines to identify multiple opportunities for drug repurposing: Primary screen for RD cells (AID 1347104); note: nearly all actives have a fitted effect of over 55% in size; note: potency is the fitted concentration of half-maximal effect
Summary of the method: (§3)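 Cells seeded at 500-1,000 cells/well in growth media, rested 5 hours at 37 degrees C, 5% CO2, then dosed; MIPE compounds at 11-point (from 0.78 nM) and NPC at 8-point (from 0.59 nM) final concentrations. Viability by CellTiter-Glo luminescence after 48 hours.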

[7] = qHTS of pediatric cancer cell lines to identify multiple opportunities for drug repurposing: Primary screen for control Hh wild type fibroblast cells (AID 1347106); note: nearly all actives have a fitted effect of over 55% in size; note: potency is the fitted concentration of half-maximal effect
Summary of the method: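 Viability after 48 h compound treatment at 37C, 500-1,000 cells/well, read as ATP luminescence with CellTiter-Glo. Primary screens used 11-point (MIPE, 0.78 nM-46 µM) or 8-point (NPC, 0.59 nM-46 µM) final concentrations; follow-up screens used 11-point dilutions.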

[8] = qHTS of pediatric cancer cell lines to identify multiple opportunities for drug repurposing: Primary screen for MG 63 (6-TG R) cells (AID 1347105); note: nearly all actives have a fitted effect of over 50% in size; note: potency is the fitted concentration of half-maximal effect
Summary of the method: as §3

[9] = qHTS of pediatric cancer cell lines to identify multiple opportunities for drug repurposing: Primary screen for Rh30 cells (AID 1347107); note: nearly all actives have a fitted effect of over 75% in size; note: potency is the fitted concentration of half-maximal effect
Summary of the method: as §2

[10] = qHTS of pediatric cancer cell lines to identify multiple opportunities for drug repurposing: Primary screen for NB1643 cells (AID 1347099); note: nearly all actives have a fitted effect of over 50% in size
Summary of the method: as §3

Compound | Potency [1] | Potency [2] | Potency [3] | Potency [4] | Potency [5] | Potency [6] | Potency [7] | Potency [8] | Potency [9] | Potency [10]
CCCCCCCCCCCC[N+](C)(C)CCOc1ccccc1 | 13700 nM (active) | 23700 nM (active) | 24600 nM (active) | 8410 nM (active) | 4900 nM (active) | 23700 nM (active) | inactive |  |  | 
CCOC(=O)C1(c2ccccc2)CCN(CCc2ccc(N)cc2)CC1 | inactive | inactive | inactive | inactive | inactive | inactive | inactive | inactive | inactive | 
C[C@]12C=CC(=O)C=C1CC[C@@H]1[C@@H]2CC[C@@]2(C)[C@H]1CC[C@]2(C)O | inactive | inactive | inactive | inactive |  | inactive | inactive | inactive | inactive | 
O=C(O)CCCCCCNC1c2ccccc2CCc2ccccc21 | inactive | inactive | inactive | inactive | inactive | inactive | inactive | inactive | inactive | 
ClCCCN1CCN(c2cccc(Cl)c2)CC1 | inactive | inactive | inactive | inactive |  | inactive | inactive | inactive | inactive | 
NC(=O)OCCCc1ccccc1 | inactive | inactive | inactive | inactive | inactive | inactive | inactive | inactive | inactive | 
Cc1ccc([N+](=O)[O-])[c]2c1[O][Hg]2 | 1090 nM (active) |  | 2760 nM (active) | 1500 nM (active) | 550 nM (active) | 188 nM (active) |  | 1330 nM (active) | 2110 nM (active) | 
COc1ccc(CN2CCNCC2)c(OC)c1OC | inactive | inactive | inactive | inactive | inactive | inactive | inactive | inactive | inactive | 
CCc1ccc(C2CCNCC2)cc1 | inactive | inactive | inactive | inactive |  | inactive | inactive | inactive | inactive | 
C[C@@H]1CN(C2CCC(C#N)(c3ccc(F)cc3)CC2)CC[C@]1(C(=O)O)c1ccccc1 (stereo not given in full) | inactive | inactive | inactive | inactive | inactive | inactive | inactive | inactive | inactive | 
NCc1cccnc1 | inactive | inactive | inactive | inactive | inactive | inactive | inactive | inactive | inactive | 
COCC(=O)N(c1c(C)cccc1C)C(C)C(=O)OC (stereo not given) | inactive | inactive | inactive | inactive | inactive | inactive | inactive | inactive | inactive | 
C[C@@H]1O[C@@H](O[C@@H]2C=C3CC[C@@H]4[C@H](CC[C@]5(C)[C@@H](c6ccc(=O)oc6)CC[C@]45O)[C@@]3(C)CC2)[C@H](O)[C@H](O)[C@H]1O | 68.7 nM (active) | 10.6 nM (active) | 3.1 nM (active) |  | 2.5 nM (active) | 1.5 nM (active) | 7.5 nM (active) | 1.7 nM (active) | inactive | 
CC1N=C(N)OC1c1ccccc1 (stereo not given) | inactive | inactive | inactive | inactive | inactive | inactive | inactive |  | inactive | 
Cc1ncc2n1-c1ccc(Cl)cc1C(c1ccccc1F)=NC2 | inactive |  | inactive | inactive |  | inactive | inactive |  | inactive | 
CCN(Cc1ccc(Cl)nc1)/C(=C/[N+](=O)[O-])NC | inactive | inactive | inactive | inactive | inactive | inactive | inactive | inactive | inactive | 
CCC1(c2cccc(O)c2)CCCCN(C)C1 (stereo not given) | inactive | inactive | inactive | inactive | inactive | inactive | inactive | inactive | inactive | 
Sc1ccccc1Cl | inactive | inactive | inactive | inactive | inactive | inactive | inactive | inactive | inactive | 
CC1Sc2c(C(=O)O)c(=O)c3cc(F)c(N4CCNCC4)cc3n21 (stereo not given) | inactive | inactive | inactive | inactive | inactive | inactive | inactive | inactive | inactive | 
OC(O)C(Cl)(Cl)Cl | inactive | inactive | inactive | inactive | inactive | inactive | inactive | inactive | inactive | 
CC[C@H]1C[C@@H]2C[C@H]3c4[nH]c5ccc(OC)cc5c4CCN(C2)[C@@H]13 | 30900 nM (active) |  |  | inactive |  |  | inactive |  | inactive | inactive
Cc1nc2ccccc2c(=O)n1-c1ccccc1Cl |  | inactive | inactive | inactive |  | inactive | inactive |  | inactive | inactive
